Bioassay records: PubChem BioAssay, National Center for Advancing Translational Sciences (NCATS)
HepG2 tox – kills HepG2 cells in TGF-b inhibitor counter-screen | 410,000 compounds, 0.76% hits | Potency, µM (highest dose often 46.1 µM), for the others: at the highest dose activity change, negative = cytotoxicity, most hits filed as cytotoxic | HepG2 CAGA-GFP viability, ATP luminescence, 18 h | AID 588856
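CellTiter-Glo luminescence gave cytotoxicity after 18 hours at 37 degrees C. The cells were HepG2 CAGA-GFP in 1% FBS DMEM, stimulated with 500 pg/mL TGF-beta after compound addition. %Activity was normalised to no-cell wells (complete cell-killing) and DMSO (no toxicity), and curves were fitted and classified.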
TGFb SMAD3 inh – TGF-b pathway inhibition. HepG2 CAGA-GFP TGF-b/SMAD3 reporter, GFP fluorescence, 18 h; TGF-beta stimulated, 500 pg/mL final. Potency, µM (top dose mostly 46.1 µM), without a hit: top-dose activity, negative = inhibition, actives largely listed as inhibitors. 410,000 compounds, 1.2% hits. AID 588855; also: % is scaled to controls: 0 for no effect and ±100 for the full control effect; nearly all actives have a fitted effect of over 65% in size
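HEPG2 CAGA-GFP reporter cells (1000/well, DMEM with 1% FBS) received compounds, then recombinant TGF-beta at 500 pg/mL final for 18 hours at 37 degrees C. Per-cell GFP summed per well was normalised to unstimulated and stimulated DMSO controls before curve fitting.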
TDP1 cell noCPT – qHTS for Inhibitors of human tyrosyl-DNA phosphodiesterase 1 (TDP1): qHTS in cells in absence of CPT; DT40 Tdp1-/- hTDP1 cells, no CPT, ATP luminescence, 48 h; 420,000 compounds, 15% hits; Potency, µM (doses to about 46.2 µM), inactives show at the highest dose activity change, negative = growth inhibition, hits mostly inhibitors; AID 686978, 2013; also: % is scaled to controls: 0 for no effect and ±100 for the full control effect; nearly all actives have a fitted effect of over 55% in size
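Chicken DT40 Tdp1-/- cells complemented with human TDP1, screened without camptothecin (DMSO vehicle only), 400 cells/well. Compounds pin-transferred, cells incubated at 37 °C for at least 48 hr. Growth read as ATP-dependent luminescence (CellTiter-Glo, 30 min at RT).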
HT1080-NT tox – kills 2HG-producing HT-1080-NT fibrosarcoma cells; HT-1080-NT fibrosarcoma viability, CellTiter-Glo ATP luminescence, 48 h; Potency, µM (doses to about 46.1 µM), inactives show at the highest dose activity, negative = less viability, actives largely listed as cytotoxic; 360,000 compounds, 1.6% hits; AID 686970;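 also: NT is the 2HG producing partner of a matched IDH1 knockdown line; 0% = DMSO-treated cells and -100% = media-only wells without cells; nearly all actives have a fitted effect of over 55% in size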
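A 48-hour cytotoxicity screen used HT-1080-NT cells plated 2 hours before compound delivery. ATP-based CellTiter-Glo luminescence measured viability, normalized to DMSO and no-cell controls.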
DT40 TDP1 CPT – DT40-hTDP1 cell growth loss with CPT; chicken DT40 Tdp1-/-;hTDP1 cells + 20 nM CPT, ATP luminescence, 48 h; 420,000 compounds, 12% hits; Potency, µM (titrated, usually from 46.2 µM), for the others: at the highest dose activity change, negative = growth inhibition, actives largely listed as inhibitors; AID 686979; also: % is scaled to controls: 0 for no effect and ±100 for the full control effect; nearly all actives have a fitted effect of over 55% in size
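Cell growth measured by CellTiter-Glo luminescence after a minimum 48 h, 37 C compound exposure with 20 nM CPT in Tdp1-knockout DT40 cells stably expressing hTDP1, seeded 400/well; qHTS titration format.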
HT1080 IDH1KD tx – toxicity to HT-1080 IDH1 knockdown cells (counter line). HT-1080 IDH1 knockdown viability, ATP luminescence, 48 h. 360,000 compounds, 2% hits. Potency, µM (titrated, usually from 46.1 µM), without a hit: at the top dose activity, negative = toxicity, usual class: cytotoxic;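 also: 0% = DMSO wells and -100% = cell-free medium wells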
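Cytotoxicity counter-line: IDH1KD HT-1080, 48 h, CellTiter-Glo. Curves classed by r2, magnitude and activity.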
Active calls of the source: *; u = inconclusive; x = no result shown; ! = not active in a repeat; [ ] = dose if it differs, or a comment. This is a sample that favours compounds with a hit; in the whole collection about 17% have one here. Calls follow the shape of the dose curve; as a rule, active = well fitted curve in the direction sought with a large enough effect; inconclusive = small, poorly fitted or top-dose-only effect, or another doubt; inactive = no such curve, though single readings can be large; an effect the other way counts as inactive or inconclusive. Potency is read from the fitted curve at half-maximal effect.

SMILES | HepG2 tox | TGFb SMAD3 inh | TDP1 cell noCPT | HT1080-NT tox | DT40 TDP1 CPT | HT1080 IDH1KD tx
COc1ccc(OCC(O)CNC(=O)c2cccs2)cc1 (configuration not stated) | -0.1% | 5.6% | 3.4% | 26.4% | 2.1% | 16.5%
Cc1nc(NC(=O)c2c(-c3ccccc3Cl)noc2C)sc1C | -0.7% | -0.8% | u | 0.1% | 16.4µM* | -15.9%
O=S(=O)(c1ccc(Cl)c2ccccc12)N1CCCC1 | -21.1% | 2.5% | 0.461µM* | -15.0% | -41.1% | -13.3%
CC(=O)c1c(C)[nH]c(C(=O)CN(C)CC(=O)Nc2ccccc2Cl)c1C | -10.6% | 0.0% | 20.6µM* | -14.1% | u | -15.2%
CCOc1ccc(S(=O)(=O)NCCC(=O)N2CCN(C(C)=O)CC2)cc1 | 1.5% | -8.3% | u | -2.0% | -7.1% | -3.3%
Cc1ccc(CNCc2cc3c(C(C)(C)C)nn(-c4ccccc4)c3[nH]c2=O)cc1 | -37.1% | -28.5% | 25.1µM* | u | u | u
Cc1onc(-c2c(F)cccc2Cl)c1C(O)c1ccc(F)cc1 (configuration not stated) | -34.1% | -11.0% | u | -20.2% | -15.2% | -20.9%
Cc1ccc(NC(=O)CSc2nccn(-c3ccc4c(c3)OCCO4)c2=O)cc1 | -1.3% | -4.2% | 18.4µM* | 3.2% | 23.1µM* | 12.0%
CN1CCN(C(=O)C2=C[C@@H](c3csc4ccccc34)C[C@@H](OCc3ccc(CO)cc3)O2)CC1 | -6.8% | -29.3% | 18.4µM* | -6.3% | 20.6µM* | -3.9%
O=C(CN1C(=O)NC(c2ccccc2)(c2ccccc2)C1=O)N1CCN(c2ccc(F)cc2)CC1 | -54.4% | u | u | u | u | u
CN(C)c1ccc(/C=C/c2ccc3ccccc3[n+]2C)cc1 | 7.08µM*! | 2.24µM* | 0.13µM* | u | 0.164µM* | 1.3µM*
COc1ccc(CNC(=O)CN2CCN(C(c3ccccc3)c3ccccc3)CC2)cc1 | -4.6% | -15.4% | u | -13.7% | 18.4µM* | -0.8%
N[C@@H](CCS(=O)O)C(=O)O | x | x | -9.1% | x | u | x
CC(=O)c1cccc(NC(=O)COc2ccccc2C(=O)c2cc(C#N)c(=O)n(C3CCCCC3)c2)c1 | 1.3% | 0.0% | 11.6µM* | -1.0% | u | -3.1%
CN1C(=O)C2(c3ccccc31)N(c1cccc(C(F)(F)F)c1)C(=O)CS2(=O)=O (configuration not stated) | -9.1% | 13.6% | -14.3% | x | -24.8% | x
C[C@H](CO)N1C[C@H](C)[C@@H](CN(C)Cc2ccncc2)Oc2ccc(NC(=O)CCCCCC(=O)Nc3ccccc3N)cc2C1=O | 2.1% | 2.1% | -5.9% | 21.5% | -12.6% | 15.1%
COc1ccc(C(=O)N2CCN(c3cccc(C)c3C)CC2)cc1S(=O)(=O)NC1CC1 | -17.0% | u | 23.1µM* | -7.0% | u | -22.5%
O=C(Nc1ccc(N2CCN(C(=O)c3ccccc3)CC2)cc1)c1ccc2c(c1)OCCO2 | 13.5% | u | u | -7.1% | 20.6µM* | -14.6%
COc1ccc(OC)c(NC(=O)CSc2cn(CC(=O)N3CCOCC3)c3ccccc23)c1 | -25.2% | 0.0% | u | x | u | x
CC1=C(C(=O)OCc2ccccc2)C(c2ccccc2[N+](=O)[O-])NC(=O)N1C (configuration not stated) | -7.1% | -19.9% | 23.1µM* | 5.8% | u | 2.7%
CC1Cc2cc(-c3csc(N)n3)ccc2O1 (configuration not stated) | -10.8% | 1.5% | -9.4% | 1.3% | -2.1% | 1.6%
N#Cc1ccc(OCC(=O)Nc2ccc3[nH]c(=O)[nH]c3c2)cc1 | -2.0% | 5.4% | -22.1% | 12.0% | -4.7% | 4.5%
O=C(NCc1cccnc1)c1ccc(COc2ccccc2Cl)cc1 | -9.7% | -4.9% | 13µM* | -14.2% | u | -0.4%
COc1ccc(C2Nc3ccccc3C(=O)N2Cc2ccccc2)cc1OC (configuration not stated) | -17.3% | -7.1% | u | -1.9% | -24.2% | -0.2%
CCCOc1ccc(/C(O)=C2/C(=O)C(=O)N(CCCn3ccnc3)C2c2ccc(C)o2)cc1 (configuration not stated) | 8.5% | 12.5% | 0.7% | 10.8% | 13.0% | 6.5%
SMILES | HepG2 tox | TGFb SMAD3 inh | TDP1 cell noCPT | HT1080-NT tox | DT40 TDP1 CPT | HT1080 IDH1KD tx
O=C(O)c1ccccc1C(=O)Nc1ccccn1 | -43.7% | -1.8% | -4.0% | 1.4% | -0.9% | 2.8%
CCOc1ccccc1N1CCN(S(=O)(=O)c2ccc(Cl)s2)CC1 | -24.1% | u | u | -2.3% | u | -2.0%[9.24 µM]
CCNC(=O)C1(C)CCCN(C(=O)c2ccccc2Br)C1 (configuration not stated) | 2.1% | 5.3% | -1.3% | 15.8% | -3.4% | 18.8%
Cc1cc(Cl)c2oc(C(=O)N3CCOCC3)c(C)c2c1 | -16.7% | 4.2% | -22.3% | 15.8% | u | 8.0%
COc1ccc2c(=O)c(C(=O)NCCc3ccccc3)c[nH]c2c1 | -2.6% | -24.4% | u | 3.6% | 16.4µM* | 0.8%
CCN(CC(=O)Nc1ccc(NC(C)=O)cc1)C(=O)/C=C/c1cn(-c2ccccc2)nc1-c1ccc(F)cc1 | -7.8% | u | -1.1% | 3.4% | 2.4% | -11.0%
Cc1ccccc1NCCC(=O)Nc1ccc(Cl)cc1 | -25.1% | -0.6% | u | -2.1% | u | -14.6%
CCOCCCn1c(=N)c(C(=O)NC2CCCCC2)cc2c(=O)n3ccccc3nc21 | -3.0% | 3.9% | u | x | -5.2% | x
Cn1c(=O)cc(SCC(=O)NCc2ccc(F)cc2)c2ccccc21 | -20.4% | -8.6% | 11.6µM* | -21.5% | u | u
O=C(Cc1csc2nc(-c3ccc(F)cc3)cn12)NCc1ccccc1 | 3.3% | -24.7% | u | x | 16.4µM* | x
Cn1c(=O)n(Cc2ccccc2Cl)c2ccccc21 | -30.7% | 2.4% | 18.4µM* | -4.1% | u | -11.7%
COc1ccc(-c2noc(CCC(=O)NCc3ccc(OC)cc3OC)n2)cc1 | -26.8% | u | 16.4µM* | x | u | x
CCN1c2ccccc2-c2nc(SCC(=O)NCc3ccccc3)ncc2S1(=O)=O | 4.6% | 7.4% | 23.1µM* | x | 18.4µM* | x
CC(C)(C)C(=O)Cn1c(=O)n(CCCCCC(=O)NCc2ccccc2Cl)c(=O)c2sccc21 | -24.0% | -26.0% | 20.6µM* | x | u | x
C[C@@H]1CN([C@@H](C)CO)S(=O)(=O)c2ccc(Br)cc2O[C@H]1CN(C)Cc1ccc(-c2ccccc2)cc1 | -63.3% | u | 5.8µM* | u | 20.6µM* | 20.6µM*
COc1ccc2c(c1)OC[C@H]1[C@H]2N2C(=O)CNC(=O)[C@@]2(C)[C@H]1c1ccccc1 | 22.3% | -1.5% | 3.0% | 10.6% | 6.6% | 5.0%
COc1ccc(C(=O)NC(C)CCn2cccn2)cc1OC1CCN(C(C)C)CC1 (configuration not stated) | 11.1% | 5.2% | 0.5% | 8.6% | -4.3% | 15.0%
CCCOc1ccc(/C=C/C(=O)OCC(=O)N(C)c2c(N)n(Cc3ccccc3)c(=O)[nH]c2=O)cc1OCC | 0.6% | 29.6% | 16.4µM* | 1.6% | u | -2.7%
CN(CC(=O)Nc1ccc(Cl)cc1)CC(=O)Nc1cc(Cl)ccc1C#N | -27.8% | u | 23.1µM* | u | u | 0.0%[9.24 µM]
